In the supplement of paper PMC3334620:
The full ranking holds about 33,000 sequences; the median of “E-score (-0.5 to 0.5)” is about -0.012, and the highest 2% start at about 0.29. Many of the other results were omitted from the sample, so the highest values are more common in it than they were.

Biological target: T1, Ybr033w (UniProt P38073)
T1 sequence: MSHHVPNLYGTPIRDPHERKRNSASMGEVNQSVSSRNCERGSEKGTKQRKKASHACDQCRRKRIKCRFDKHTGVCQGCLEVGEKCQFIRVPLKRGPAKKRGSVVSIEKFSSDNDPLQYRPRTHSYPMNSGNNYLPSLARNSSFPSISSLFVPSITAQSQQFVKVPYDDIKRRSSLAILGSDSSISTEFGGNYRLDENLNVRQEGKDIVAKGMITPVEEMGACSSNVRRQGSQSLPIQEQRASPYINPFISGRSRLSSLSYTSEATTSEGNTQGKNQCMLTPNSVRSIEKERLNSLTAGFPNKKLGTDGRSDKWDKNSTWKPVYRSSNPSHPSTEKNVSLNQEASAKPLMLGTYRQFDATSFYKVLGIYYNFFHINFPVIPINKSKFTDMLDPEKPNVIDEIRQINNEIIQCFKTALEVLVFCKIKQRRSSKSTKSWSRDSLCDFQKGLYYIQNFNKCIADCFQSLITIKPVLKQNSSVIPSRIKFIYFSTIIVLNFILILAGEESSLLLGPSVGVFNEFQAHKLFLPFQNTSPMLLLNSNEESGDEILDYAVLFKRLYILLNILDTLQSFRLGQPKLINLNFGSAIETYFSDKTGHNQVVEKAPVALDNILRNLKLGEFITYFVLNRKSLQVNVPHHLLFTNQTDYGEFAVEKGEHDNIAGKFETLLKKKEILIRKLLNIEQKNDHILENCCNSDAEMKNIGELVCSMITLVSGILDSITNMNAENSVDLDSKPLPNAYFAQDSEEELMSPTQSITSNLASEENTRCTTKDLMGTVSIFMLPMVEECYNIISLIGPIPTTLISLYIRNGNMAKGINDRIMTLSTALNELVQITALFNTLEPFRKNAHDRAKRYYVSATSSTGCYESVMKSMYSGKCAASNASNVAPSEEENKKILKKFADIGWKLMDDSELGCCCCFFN
Experiment: PBM E-score (8-mer binding enrichment) (E-score (-0.5 to 0.5)); higher = stronger / more preferred TF binding
Conditions: protein concentration: 200 nM; construct: GST-full length
Summary of the method: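 GST-tagged yeast TFs (full-length or DNA-binding domain) were made by PURExpress in vitro transcription/translation and applied at about 100-200 nM to universal all-10-mer Agilent arrays. The arrays were made double-stranded by primer extension, on fresh or once-stripped slides. Bound protein was detected with fluorescent anti-GST, and scans were normalised with masliner. Each ungapped eight-base word, pooled with its reverse complement, received an E-score (modified Wilcoxon-Mann-Whitney statistic) from the Universal PBM Analysis Suite.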

Sequence	PBM E-score
AGAAGACG	0.123
TAACCTCA	0.0768
ATACTGAG	0.267
ATGATCCG	0.412
GATCTTCA	0.0894
CCCAGTTA	-0.0098
AATCCTAA	0.0561
AAATATTC	0.37
GAGCAAAA	0.0833
AAAATACC	0.315
AACAACTC	0.0616
ATATTACC	0.227
AGGTGAGC	-0.172
GTAGATTA	0.216
ACCAAGCC	-0.0301
GCTGCCCA	-0.153
ATTGAATC	0.0535
GACGATTA	-0.0748

Sequence	PBM E-score
GAAGATTA	0.366
ACCGACAG	-0.135
CATTTCGG	-0.0324
GAAAAAGC	0.239
CTTAGCTC	-0.12
AACAGGTG	-0.0949
AGGAATTA	0.223
AGGAAATC	-0.0432
TCACTAGA	0.12
AGCGGCAT	0.0383
AGTTTATG	0.2
ATTAAATA	0.33
ATATTCCG	0.428
CCTGCCCG	-0.354
AAAAACAT	0.21
ACAAAAAC	0.243
ACAAAGTC	0.0213
